# Shown are actives, neighbours in structure and some others; about 21% of the full set was active somewhere.
# HCV inh: blocks hepatitis C virus. hit rate 3.4% among 340,000. Huh7.5.1 HCVcc-Cre infection, luciferase reporter, 44 h. Potency, µM (top dose mostly 41.8 µM), usual class: inhibitors
#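 Cells (1,000/well) were plated 4 h before compound, then infected with HCVcc-Cre virus (~0.5 moi). After 44 h further culture, infection was read as luciferase luminescence following a 15 min substrate incubation at room temperature.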
# Shiga toxin inh: blocks Shiga toxin action in Vero cells; Vero cells, Shiga toxin protein synthesis inhibition reporter; inhibition, % at 38.7 µM; hit rate 9.2% among 290,000; AID 2315; in the data active = inhibition mostly above about 28%, no sharp cut-off; inactive = mostly below about 43%
# Pf growth 48h: inhibits P. falciparum growth in the first generation, 48 h | P. falciparum luciferase growth in erythrocytes, 48 h | Potency, µM (top dose mostly 28.7 µM), usual class: inhibitors | hit rate 5.9% among 310,000 | AID 504832
#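 In quantitative HTS format, infected erythrocytes bearing luciferase-reporter parasites were treated for a single generation at 37 C. Luminescence after adding detection reagent served as the growth measure.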
# Pf growth 96h: inhibits malaria parasite growth, 96 h | P. falciparum luciferase reporter growth, 96 h | Potency, µM (top dose mostly 28.7 µM), usual class: inhibitors | hit rate 6.9% among 320,000 | AID 504834
#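 Compounds incubated with erythrocytes infected by luciferase-expressing P. falciparum (2% hematocrit, 0.05% parasitemia final) for 96 hours, 37 C in 5% CO2. Growth inhibition scored as decreased luciferase luminescence.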
# HCMV antiviral: human cytomegalovirus inhibition | HFF cells, HCMV-luciferase reporter, 72 h; hits give low values | activity change, negative = inhibition, % at 57.5 µM | hit rate 4.5% among 410,000 | AID 1259415; in the data active = activity change below about -60%; inconclusive = no clear call, values can overlap the other calls; inactive = above about -39%
#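 Steps: HFFs plated, 16 h 37C; compounds added; HCMV-luciferase added to MOI 1 PFU/cell; 72 h 37C; OneGlo reagent, 5 min room temperature; luminescence read, normalized to controls.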
# Cycloheximide cs: counter-screen hit for Shiga toxin inhibitors, cycloheximide; cell reporter, cycloheximide protein synthesis inhibition counterscreen; max response, %; hit rate 12% among 300,000; in the data active = max response mostly above about 13%, no sharp cut-off; inactive = mostly below about 14%; note: read at 38.3 µM for the half of the compounds with a filed dose
# A number is an active result; – = inactive; ? = inconclusive; · = no result given; + = active, no number; [ ] = dose if it differs, or a comment. Unless noted, calls come from the whole dose curve; as a rule, active = well fitted inhibition curve with a large enough effect; inconclusive = small, poorly fitted or top-dose-only effect, or another doubt; inactive = no such curve, though single readings can be large or run the other way.
SMILES,HCV inh,Shiga toxin inh,Pf growth 48h,Pf growth 96h,HCMV antiviral,Cycloheximide cs
CCCCn1c(N)c(N(CC)C(=O)c2cc(CC)c(C)s2)c(=O)[nH]c1=O,–,·,–,–,–,·
CCCN1CCC(=O)N([C@H](CSc2ccc(OC)cc2)c2ccccc2)CC1,–,37.1,?,?,–,14.7
Cn1c(CCN2CCOCC2)nc2cc(NC(=O)COc3ccc(Cl)cc3)ccc21,?,–,?,?,?,–
Cc1ccc(S(=O)(=O)NCC(=O)N/N=C/c2ccccc2O)cc1,–,–,?,–,–,–
COc1cccc(NC(=O)CN(C)C(=O)CN2C(=O)c3ccc([N+](=O)[O-])cc3C2=O)c1,–,·,–,–,–,·
O=C(Nc1nccs1)c1ccc(Br)o1,–,69,–,–,–,33
Cn1c(CCN2CCN(c3ccccn3)CC2)nc2cc(NC(=O)COc3ccccc3)ccc21,4µM,–,?,?,?,–
Cc1c([C@@H]2C[C@H]3CN(Cc4cccc(Cl)c4)C(=O)[C@]34CCCN24)cnn1C,–,–,?,?,–,–
N/C(=N\OC(=O)c1ccc2c(c1)OCO2)c1ccncc1,–,–,–,–,–,35.4
Nc1nc(=S)c2ncn([C@@H]3O[C@H](CO)[C@@H](O)[C@H]3O)c2[nH]1,2.2µM,·,10µM,?,-89,·
CC1=Nc2cc(C(=O)NCCc3ccc(Cl)cc3)ccc2Sc2c(C)ccc(C)c21,·,·,·,·,-88,·
O=S(=O)(c1ccc(S(=O)(=O)N2CCN(C3CCCCC3)CC2)cc1)N1CCCCCC1,–,–,–,?,–,–
CC(=O)N1CC(C)Sc2ccc(S(=O)(=O)NCc3ccc(F)cc3)cc21 (configuration not stated),?,–,–,–,?,–
O=C(O)C1CCN(C(=O)c2ccco2)CC1,–,–,–,–,–,–
CC(=O)Nc1ccc(SC[C@H](CC(C)C)N2CCN(CC(C)C)CCC2=O)cc1,–[8.37 µM],–,?,?,–,–
COC(=O)C[C@H]1C[C@@H]2c3cc(NC(=O)CN(C)C)ccc3O[C@@H]2[C@H](CO)O1,·,·,·,·,–,·
Cc1ccnn1-c1ccc(C(=O)NCc2ccccc2CN2CCOCC2)cc1,–,·,·,·,–,·
COC(=O)N[C@H]1CC=C[C@@H]1Cc1cccc(Oc2ccccc2)c1,·,·,·,·,–,·
Cc1nc2nc(SCC(=O)NCCCN3CCCCCC3)nn2c(C)c1Cc1ccccc1Cl,?,–,–,–,+,–
Oc1cccc(O)c1,·,·,–,–,·,·
CC1CN=C(Nc2ccc(F)c(Cl)c2)S1 (configuration not stated),–,77,–,–,–,–
Cc1nc2cc(-c3cccc(Cl)c3)nn2c(N2CCN(C(=O)c3ccco3)CC2)c1C,·,102,–,–,·,28
CN(C)c1ccc(C=Cc2ccnc3c(O)cccc23)cc1,·,·,·,·,-98.6,·
Cc1ncc(CO)c(/C=N/N=C/c2ccccc2O)c1O,–,–,?,–,–,16.0
C=CCN(C(C(=O)OC)C(C)C)S(=O)(=O)CCNCc1ccccc1 (configuration not stated),–,·,·,·,–,·
SMILES,HCV inh,Shiga toxin inh,Pf growth 48h,Pf growth 96h,HCMV antiviral,Cycloheximide cs
COc1ccc(N2CCN(c3c4c(nc5nncn35)CCC4)CC2)cc1,·,·,·,·,-70.4,·
Cc1ccc(-n2c(C)cc(C(=O)COc3cccnc3[N+](=O)[O-])c2C)cc1,?,54.4,–,–,-98.6,42.9
N/C(=N\OC(=O)COc1ccc(Cl)cc1Br)c1cccnc1,–,113,–,?,–,31
CCCC(=O)Nc1ccc2c(c1)nc(CCN1CCN(c3ccccn3)CC1)n2C,–,–,–,–,–,–
CCOC(=O)[C@]12Cc3c(cc(OC)c(OC)c3OC)[C@H]1N(Cc1ccccc1)C(=O)c1cc(OC)ccc12,·,·,·,·,-107.2,·
C[n+]1ccc(-c2ccccc2)c2ccccc21,?,·,1.04µM,?,-86.7,·
O=C(N/N=C/c1c(F)c(F)c(F)c(F)c1F)c1ccc(Cn2cc(Br)cn2)o1,?,–,–,?,–,–
COCCCNc1oc(-c2ccc(COc3ccccc3C)o2)nc1C#N,·,·,·,·,–,·
O=C(Nc1nccs1)c1ccc(CSc2nnnn2-c2ccccc2)cc1,?,–,?,·,?,44.3
CS(=O)(=O)CC[C@@H](C(=O)NCCc1ccccc1)N1Cc2ccccc2C1=O,·,·,·,·,–,·
Cc1ccc2c(=O)cc(C(=O)Nc3nnc(CC(C)C)s3)oc2c1C,·,·,·,·,–,·
CC(=O)CC1N(S(=O)(=O)c2ccc(C)cc2)c2ccccc2N1S(=O)(=O)c1ccc(C)cc1,·,·,·,·,–,·
COc1cc(/C=N/n2c(-c3ccc4c(c3)NC(=O)CO4)csc2=Nc2cccc(C)c2)ccc1O,7.08µM,38.3,?,4.65µM,-96.5,32.6
N#CC1=C(SCC(=O)Nc2ccccc2)NC(=O)CC1c1ccc(O)cc1 (configuration not stated),–,–,·,5.86µM,–,–
COc1ccccc1CNC(=O)COc1ccc(S(=O)(=O)N2CCCC2)cc1,–,–,13.1µM,–,–,–
Cc1cc(C)c(C)c(OCC(=O)O/N=C(\N)c2cccnc2)c1,?,–,–,?,–,–
COCCN=c1scc(-c2ccc3c(c2)NC(=O)CO3)n1/N=C(\C)c1ccc(O)cc1,?,–,10.4µM,?,?,–
CCCCOc1ccc(C(=O)N/C(=C/c2cccc([N+](=O)[O-])c2)C(=O)O)cc1,–,–,–,–,–,–
CC(=O)Nc1ccc(S(=O)(=O)N2C(=O)c3cccc4cccc2c34)cc1,·,–,–,–,–,–
O=C(NC1CCCCCC1)C1CCN(c2nc3ccccc3o2)CC1,–,–,?,–,-74.1,–
CC[C@]12c3[nH]c4cc(CCC(=O)N(C)C)ccc4c3CCN1C(=O)[C@@H](CC(=O)NCc1ccco1)C[C@@H]2C(=O)N1CCN(C(=O)C2CC2)CC1,–,·,·,·,–,·
Cc1ccc(N2CC(C(=O)N3CCCCCC3)CC2=O)cc1 (configuration not stated),–,–,–,?,–,–
OC(COc1ccc(CN2CCCCO2)cc1)CN1CCCCC1 (configuration not stated),?,–,?,12µM,–,–
O=C1N(Cc2cccc(Cl)c2)C[C@@H]2C[C@@H](c3ccsc3)N3CCC[C@@]123,–,–,8.3µM,–,?,–
COc1ccc(S(=O)(=O)Nc2ccc3c(c2)C(=O)N([C@H](C)CO)C[C@H](C)[C@@H](CN(C)S(C)(=O)=O)O3)cc1,–,·,·,·,–,·
CC(C)COc1ccc(C(=O)N/C(=C\c2cccc([N+](=O)[O-])c2)C(=O)O)cc1,–,–,–,–,–,–
Cc1ccc(N(C)C(=O)n2cnc3ccccc32)cc1,–,–,3.7µM,9.3µM,–,–
Cc1ccc(NC(=O)C2CCN(C(=O)[C@@H]3Cc4ccccc4CN3)CC2)c(C)c1,–,–,–,–,–,14
CCCCCN(C(=O)CCC(=O)OCC(=O)Nc1cccc(SC)c1)c1c(N)n(CCCC)c(=O)[nH]c1=O,–,·,–,–,–,·
c1csc(C(c2nnnn2C2CCCC2)N2CCOCC2)c1 (configuration not stated),–,–,–,–,–,–

# Assay outcomes deposited in PubChem BioAssay by National Center for Advancing Translational Sciences (NCATS).
